About 83,000 compounds went through this panel and 20% of them were active in at least one assay; those are over-represented in the sample as a whole.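 Assay: single dose, 48 h. Readout: percent growth (0 = no net growth; negative = cell death). Active: <10.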 A number with no mark means an inactive call. Activity calls are given as the source filed them.

From PubChem BioAssay (NCI) come the findings set out here.

Among the test systems are HCT-15 colon; HT29 colon; SNB-75 CNS; SNB-19 CNS; U251 CNS; PC-3 prostate; SK-MEL-5 melanoma; UACC-62 melanoma; LOX IMVI melanoma; SK-MEL-28 melanoma; SK-MEL-2 melanoma; EKVX NSCLC; SN12C renal; UO-31 renal; TK-10 renal; ACHN renal; CAKI-1 renal; A498 renal; CCRF-CEM leukemia; MOLT-4 leukemia.
Holding throughout (test): NCI-60 one-dose screen, 48 h (100 = growth as untreated, 0 = no growth, -100 = all killed)
Holding throughout (details): 10 µM unless noted

As to `Cn1cccc1C(=O)C1C(c2cccc([N+](=O)[O-])c2)C2C3CCCCC3CN2C12C(=O)Nc1ccc(Cl)cc12` (stereo not given), the growth with HCT-15 colon was 41.7%; with HT29 colon it was 41.9%; in the experiment with SNB-75 CNS it was 37.4%; in the experiment on SNB-19 CNS it was 53.2%; in the experiment with U251 CNS, 53.8%; with PC-3 prostate it was 35.2%. Moreover, the growth with SK-MEL-5 melanoma is 64.5%; in the experiment on UACC-62 melanoma, 60.1%; in the experiment on LOX IMVI melanoma, 37.3%; with SK-MEL-28 melanoma, 83.2%; in the experiment with SK-MEL-2 melanoma it was 66.5%; in the experiment with EKVX NSCLC it was 46.4%. Also, the growth is 59.4% in the experiment on SN12C renal; 45.5% with UO-31 renal; 103% in the experiment on TK-10 renal; 59.9% with ACHN renal; 17.4% in the experiment on CAKI-1 renal; 86% with A498 renal. In addition, the growth is 58.6% with CCRF-CEM leukemia and 28% in the experiment on MOLT-4 leukemia.

Turning to `COc1ccc(-c2nc(SCC(C)C)nc(N/N=C\c3ccc(F)cc3)c2C#N)cc1`, the growth in the experiment with HCT-15 colon was 85.3%; in the experiment with HT29 colon, 90.5%; with SNB-75 CNS, 80%; with SNB-19 CNS, 81%; in the experiment with U251 CNS, 94.5%; with PC-3 prostate, 84.9%. The growth was 103% with SK-MEL-5 melanoma; 88.6% in the experiment on UACC-62 melanoma; 97.4% in the experiment with LOX IMVI melanoma; 98.8% in the experiment with SK-MEL-28 melanoma; 104% in the experiment with SK-MEL-2 melanoma; 93.9% in the experiment on EKVX NSCLC. Moreover, the growth is 78.6% in the experiment on SN12C renal; 67.2% in the experiment with UO-31 renal; 81.5% in the experiment with TK-10 renal; 30.3% with ACHN renal; 91.1% in the experiment on CAKI-1 renal; 74.4% with A498 renal. For the same compound, the growth in the experiment on CCRF-CEM leukemia is 82.3%; in the experiment with MOLT-4 leukemia, 88.2%.

As to `COc1ccc(/C=N/C2=C(C#N)C(c3cccc(Cl)c3)c3c(ccc4ccccc34)O2)cc1` (stereo not given), the growth in the experiment on HCT-15 colon is 16.7%; in the experiment with HT29 colon, 10.3%; with SNB-75 CNS it was -30.1% (active); in the experiment with SNB-19 CNS, 26.8%; with U251 CNS it was 25.6%; with PC-3 prostate, 23.8%. In addition, the growth was 31.3% in the experiment with SK-MEL-5 melanoma; 36.3% in the experiment on UACC-62 melanoma; 26.7% with LOX IMVI melanoma; 70.1% in the experiment on SK-MEL-28 melanoma; 51.2% in the experiment on SK-MEL-2 melanoma; 33.9% with EKVX NSCLC. The growth was 39.6% in the experiment with SN12C renal; 43% in the experiment with UO-31 renal; 82% in the experiment on TK-10 renal; 31% in the experiment on ACHN renal; 20.3% with CAKI-1 renal; -4.91% (active) with A498 renal. The growth is 16.9% with CCRF-CEM leukemia and 21.8% in the experiment on MOLT-4 leukemia.

With `O=C(Nc1cccc([N+](=O)[O-])c1)c1cc2ccccc2cc1O`, the growth was 12.8% in the experiment with HCT-15 colon; 13.4% in the experiment with HT29 colon; 6.46% (active) with SNB-75 CNS; 25.8% with SNB-19 CNS; 6.12% (active) in the experiment on U251 CNS; 0.633% (active) with PC-3 prostate. Moreover, the growth in the experiment with SK-MEL-5 melanoma was -53.6% (active); in the experiment with UACC-62 melanoma it was 18.8%; in the experiment on LOX IMVI melanoma it was 10%; with SK-MEL-28 melanoma, 28.1%; in the experiment on SK-MEL-2 melanoma it was 1.68% (active); with EKVX NSCLC it was 3.68% (active). Besides, the growth in the experiment with SN12C renal was 0.988% (active); with UO-31 renal, 4.6% (active); in the experiment on TK-10 renal, 17.4%; in the experiment with ACHN renal, 0.0296% (active); in the experiment on CAKI-1 renal it was -22.9% (active); in the experiment with A498 renal, 1.58% (active). Also, the growth is -12.7% (active) with CCRF-CEM leukemia and -44.6% (active) in the experiment on MOLT-4 leukemia.

Regarding `COC(=O)c1cc(-c2ccc(OC)cc2)[nH]c1N/N=C/c1c(Cl)cccc1Cl`, the growth in the experiment with HCT-15 colon was 16.4%; in the experiment on HT29 colon, -56.5% (active); in the experiment with SNB-75 CNS, -10.6% (active); with SNB-19 CNS it was 19.1%; with U251 CNS it was 7.09% (active); with PC-3 prostate, 16.2%. The growth is -2.73% (active) in the experiment with SK-MEL-5 melanoma; 21.3% in the experiment on UACC-62 melanoma; 24.2% in the experiment on LOX IMVI melanoma; 34% with SK-MEL-28 melanoma; 52.9% with SK-MEL-2 melanoma; 20.1% in the experiment on EKVX NSCLC. The growth with SN12C renal is 26%; in the experiment with UO-31 renal, 27.9%; in the experiment on TK-10 renal it was 47.8%; in the experiment with ACHN renal, 39.3%; with CAKI-1 renal, -5.7% (active); in the experiment with A498 renal, -2.53% (active). The growth was 12.2% in the experiment on CCRF-CEM leukemia and 12.4% with MOLT-4 leukemia.

On to `COc1cccc(NC(=O)Cn2cc(CN3CCN(c4ccnc5cc(Cl)ccc45)CC3)nn2)c1`, for which the growth with HCT-15 colon was 89.8%; in the experiment on HT29 colon it was 98%; with SNB-75 CNS, 75.5%; with SNB-19 CNS, 88.7%; in the experiment on U251 CNS, 96.3%; in the experiment with PC-3 prostate, 67.4%. Besides, the growth in the experiment with SK-MEL-5 melanoma was 59.3%; in the experiment with UACC-62 melanoma, 75.8%; in the experiment with LOX IMVI melanoma it was 86.8%; in the experiment with SK-MEL-28 melanoma, 102%; in the experiment on SK-MEL-2 melanoma, 106%; in the experiment with EKVX NSCLC it was 76.7%. Besides, the growth is 92.1% in the experiment with SN12C renal; 62% in the experiment on UO-31 renal; 104% in the experiment with TK-10 renal; 85% in the experiment on ACHN renal; 78% with CAKI-1 renal; 104% in the experiment with A498 renal. For the same compound, the growth with CCRF-CEM leukemia is -45.1% (active); with MOLT-4 leukemia it was 50%.

`COc1ccc2nc3ccc(OC)cc3c(SCCCN)c2c1`: the growth is 47.3% in the experiment with HCT-15 colon; 37.4% in the experiment on HT29 colon; 89.3% in the experiment with SNB-75 CNS; 94.8% in the experiment with SNB-19 CNS; 82.7% in the experiment on U251 CNS; 65.6% with PC-3 prostate. For the same compound, the growth was 108% in the experiment on SK-MEL-5 melanoma; 113% in the experiment with UACC-62 melanoma; 63.1% in the experiment with LOX IMVI melanoma; 121% with SK-MEL-28 melanoma; 110% in the experiment with SK-MEL-2 melanoma; 87.1% in the experiment on EKVX NSCLC. Further, the growth is 67.9% in the experiment with SN12C renal; 53.3% in the experiment on UO-31 renal; 114% with TK-10 renal; 43.7% in the experiment on ACHN renal; 74.1% in the experiment on CAKI-1 renal; 83.2% in the experiment with A498 renal. For the same compound, the growth was 10.5% with CCRF-CEM leukemia and -5.22% (active) with MOLT-4 leukemia.
